Test [1] is described as follows: inhibitors of TNFa-induced NFkB p65 translocation, primary screen, imaging, HUVEC, MLSMR starter and 10KST1 sets (AID 438;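 active = inhibition above 20% together with a positive visual image hit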;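 note: compound added about 3h40 before a 20 min TNFalpha stimulation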;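 for inhibition: signal is the nuclear over cytoplasmic p65 intensity ratio per well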). The conditions noted are these: HUVEC TNFa-induced p65 nuclear translocation; cell count: measured here: nuclei count (cytotoxicity indicator), at 2.08 µM; inhibition: at 2 µM, stronger effect = higher value, 0% TNFa-plus-vehicle, 100% no-TNFa wells.
The nature of test [2]: inhibitors of mutant huntingtin aggregation, primary screen, imaging, exon1htt(103Q)mCFP cells, high-content imaging (AID 483;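 active = visual image review flags a hit and inhibition of aggregation exceeds 20%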;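 note: compound exposure lasted 3 days before fixation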;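 for nuclei count: percent of the per-plate median nuclei count of sample wells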). The conditions noted are these: exon1htt(103Q)mCFP cell line, aggregate imaging, at 2 µM; inhibition of aggregation: stronger effect = higher value; nuclei count: measured here: cell count, toxicity.
Test [3] is described as follows: inhibitors of E-selectin induction by TNFa, primary screen, imaging, HUVEC, immunofluorescence, MLSMR starter and 10KST1 sets (AID 487;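 active = visually confirmed hit in the image check and inhibition above 20%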;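 for inhibition: signal is fraction of cell area covered by stained E-selectin grains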;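 for nuclei count: 100% = median nuclei count of all wells on the same plate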). The conditions noted are these: HUVEC TNFalpha-induced E-selectin immunofluorescence imaging, at 2 µM; inhibition: stronger effect = higher value; nuclei count: measured here: cell number, toxicity.
Test [4] has as its target Voltage-gated potassium channel subunit beta-2 (Rattus norvegicus) (UniProt P62483). In words: KvBeta enzyme negative modulators, primary screen, biochemical, NADPH fluorescence (AID 622;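 active = fluorescence slope higher than the sample average by over 3 SD, cut at about -0.22 in these data, passing the limit was not always enough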;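 note: slope of raw intensity against log time taken from 70 to 1610 s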). The conditions noted are these: recombinant KvBeta, 4-cyanobenzaldehyde reduction, at 10 µM, stronger effect = higher value.
Test [5] shares this target. In words: KvBeta positive modulators, primary screen, biochemical, NADPH fluorescence (AID 623;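 active = NADPH fluorescence slope more negative than the mean of all samples by about 3 SD, 99.7% confidence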;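 note: fluorescence intensity change per second fitted from 20 to 320 s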). The conditions noted are these: Recombinant KvBeta, NADPH fluorescence decrease slope, 10 min; at 10 µM; stronger effect = lower value.
The target in test [6] is Alpha-2C adrenergic receptor (Homo sapiens) (UniProt P18825). The test can be described thus: modulators of alpha2C/GIRK thallium flux, primary screen, cell-based, HEK293 alpha2C/GIRK1/2 (AID 624;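 active = fluorescence slope after compound addition differing from the mean of all screened samples at 99.7% confidence, in either direction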;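 note: slope of fluorescence ratio to pre-addition baseline per second over 15 to 24 s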). The conditions noted are these: thallium flux BTC fluorescence, at 10 µM, actives lie on both sides.
Test [7] can be described thus: inhibitors of Sendai virus-induced IRF3 signaling, primary screen, TLR/RLR signaling modifier project, cell-based, Sendai virus stimulus, luciferase, 10K MLSCN set (AID 602276).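 Note: firefly luciferase from ISG56 promoter only with Renilla not read in this screen; 0% = Sendai virus plus DMSO and 100% = medium plus DMSO without virus.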 The conditions noted are these: HEK293 RL24 IRF3 luciferase reporter, at 10 µM, stronger effect = higher value.
The nature of test [8]: inhibitors of poly I:C-induced TLR3 signaling, primary screen, cell-based, poly I:C stimulus, luciferase, 10K MLSCN set (AID 602277;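 active = inhibition of the reporter signal at or above 50%; inactive = inhibition below 50%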). The conditions noted are these: HEK293-TLR3 RL24 IRF3 luciferase reporter, at 10 µM, stronger effect = higher value. Background: Reporter assays use an easily measured gene product as a stand-in for the process of interest.

Activity calls are given as the source filed them.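 Rule for the calls, unless noted: active = inhibition at or above 50% at 10 µM; inactive = inhibition below 50%.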

Sequence of Voltage-gated potassium channel subunit beta-2 (Rattus norvegicus) (P62483 whole entry, looked up): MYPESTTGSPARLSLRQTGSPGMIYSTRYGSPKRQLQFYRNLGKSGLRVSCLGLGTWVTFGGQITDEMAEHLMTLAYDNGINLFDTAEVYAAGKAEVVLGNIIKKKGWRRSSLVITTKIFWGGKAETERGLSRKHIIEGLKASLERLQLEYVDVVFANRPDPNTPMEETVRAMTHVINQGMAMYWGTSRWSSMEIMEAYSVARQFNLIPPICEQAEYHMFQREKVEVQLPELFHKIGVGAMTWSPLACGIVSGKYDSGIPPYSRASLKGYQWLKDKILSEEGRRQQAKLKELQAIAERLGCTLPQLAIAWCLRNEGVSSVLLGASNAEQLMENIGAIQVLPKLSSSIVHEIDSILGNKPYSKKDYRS
Sequence of Alpha-2C adrenergic receptor (Homo sapiens) (P18825 whole entry, looked up): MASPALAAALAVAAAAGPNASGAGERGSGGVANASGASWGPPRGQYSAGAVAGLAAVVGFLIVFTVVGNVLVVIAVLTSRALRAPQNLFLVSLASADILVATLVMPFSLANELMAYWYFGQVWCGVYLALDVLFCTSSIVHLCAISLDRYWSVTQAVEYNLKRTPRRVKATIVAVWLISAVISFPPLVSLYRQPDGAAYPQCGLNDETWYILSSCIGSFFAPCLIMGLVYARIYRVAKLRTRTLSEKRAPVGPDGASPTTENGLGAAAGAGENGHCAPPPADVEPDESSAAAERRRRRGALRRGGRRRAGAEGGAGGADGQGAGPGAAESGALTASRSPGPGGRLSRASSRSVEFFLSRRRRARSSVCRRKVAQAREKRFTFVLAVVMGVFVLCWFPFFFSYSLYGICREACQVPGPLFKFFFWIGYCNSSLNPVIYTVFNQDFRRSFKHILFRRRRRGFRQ

Take `COc1ccc(-c2noc(CN(C(=O)C(C)(C)C)C(C)C)n2)cc1`: the cell count in test [1] came to 420. Also, the inhibition (as a rule, the drop in the measured response relative to a control, in per cent) in test [1] was 5% (inactive); in test [3], -73% (inactive); in test [7], -16.3% (inactive); in test [8], -34% (inactive). Further, in test [2], the inhibition of aggregation is 10.8% (inactive). For the same compound, the nuclei count stood at 93% in test [2] and 117% in test [3]. Also, the fluorescence slope in test [4] was -0.43 (inactive). For the same compound, the NADPH fluorescence slope in test [5] was -5.1e-05 (inactive). Also, the slope in test [6] is 0.00416 (inactive).

With `CC(C)[C@H](NC(=O)NC1CCCC1)C(=O)O`, the cell count in test [1] was found to be 252. Also, the inhibition in test [1] was 2.5% (inactive); in test [3] it was 3.3% (inactive); in test [7], 5.42% (inactive); in test [8], 16.1% (inactive). Further, the inhibition of aggregation in test [2] is 7.6% (inactive). Moreover, the nuclei count in test [2] came out at 87.5%; in test [3], 91.7%. Further, the fluorescence slope in test [4] is -0.462 (inactive). Also, the NADPH fluorescence slope in test [5] was 2e-05 (inactive). Moreover, the slope in test [6] was 0.0056 (inactive).

Take `COc1ccc(NC(=O)C(C)Oc2ccc(/C(C)=N\O)cc2)cc1` (stereo not given): in test [1], the cell count was 581. Also, the inhibition was 2.7% (inactive) in test [1], 24.1% (inactive) in test [3], 14.5% (inactive) in test [7] and 19.2% (inactive) in test [8]. Also, the inhibition of aggregation in test [2] is 13.8% (inactive). Moreover, the nuclei count in test [2] came to 114%; in test [3] it was 105%. Also, in test [4], the fluorescence slope was -0.307 (inactive). In addition, the NADPH fluorescence slope in test [5] is 3.7e-05 (inactive). Besides, the slope in test [6] was 0.00609 (inactive).

As to `CCOC(=O)N1CCC(NC(=O)CSCc2nc(-c3cccc(OC)c3)oc2C)CC1`, the cell count in test [1] was 292. Moreover, the inhibition in test [1] is 4.4% (inactive); in test [3], -30.2% (inactive); in test [7] it was 9% (inactive); in test [8], -6.15% (inactive). Besides, the inhibition of aggregation in test [2] is -9% (inactive). For the same compound, the nuclei count in test [2] is 94.6%; in test [3] it was 124%. In test [4], the fluorescence slope was -0.498 (inactive). Further, the NADPH fluorescence slope in test [5] is -5.4e-05 (inactive). In addition, the slope in test [6] is 0.00445 (inactive).

Consider `Cc1cc(C)cc(N(CC(=O)NC2CCC(C)CC2)S(=O)(=O)c2c(C)noc2C)c1` (stereo not given), for which, in test [1], the cell count was 753. The inhibition in test [1] is -6.3% (inactive); in test [3], -27.2% (inactive); in test [7], 7.51% (inactive); in test [8], 32.5% (inactive). In test [2], the inhibition of aggregation is 12.1% (inactive). Besides, the nuclei count came to 114% in test [2] and 115% in test [3]. For the same compound, the fluorescence slope in test [4] is -0.622 (inactive). Further, the NADPH fluorescence slope in test [5] is -3e-05 (inactive). The slope in test [6] is 0.00687 (inactive).

For `CCOC(=O)c1ccccc1NC(=O)c1cccnc1`, in test [1], the cell count is 381. In addition, the inhibition was 5.5% (inactive) in test [1], -167% (inactive) in test [3], -0.374% (inactive) in test [7] and 10.8% (inactive) in test [8]. The inhibition of aggregation in test [2] is -28.4% (inactive). For the same compound, the nuclei count in test [2] was found to be 117%; in test [3], 135%. Moreover, the fluorescence slope in test [4] is -0.504 (inactive). In addition, the NADPH fluorescence slope in test [5] was 2.4e-05 (inactive). The slope in test [6] was 0.00744 (inactive).

For `CCCCC(=O)Nc1ccc(NC(=O)C2CC2)nc1`, in test [1], the cell count was determined as 558. The inhibition was 19.2% (inactive) in test [1], 22.7% (inactive) in test [3], 3.06% (inactive) in test [7] and -2.76% (inactive) in test [8]. The inhibition of aggregation in test [2] is 16% (inactive). Also, the values for the nuclei count in test [2] and in test [3] were 67.6% and 94.2%, respectively. Moreover, the fluorescence slope in test [4] was -0.474 (inactive). In addition, the NADPH fluorescence slope in test [5] is -6e-05 (inactive). The slope in test [6] is 0.00505 (inactive).

Turning to `Oc1cccc(C=NCc2ccccc2)c1O`, the cell count in test [1] was determined as 332. Further, the inhibition was -2.5% (inactive) in test [1], -100% (inactive) in test [3], 10.5% (inactive) in test [7] and 41.8% (inactive) in test [8]. In addition, in test [2], the inhibition of aggregation was 15.5% (inactive). Besides, the results for the nuclei count in test [2] and in test [3] were 102% and 130%, respectively. The fluorescence slope in test [4] was -0.46 (inactive). Moreover, the NADPH fluorescence slope in test [5] was -4e-05 (inactive). For the same compound, in test [6], the slope is 0.00215 (inactive).

For the compound `COc1ccc(C(=O)c2ccccc2)c(O)c1`, in test [1], the cell count was determined as 585. The inhibition in test [1] was -2.6% (inactive); in test [3] it was 1.3% (inactive); in test [7] it was -1.71% (inactive); in test [8] it was -8.45% (inactive). In addition, the inhibition of aggregation in test [2] is 6.6% (inactive). Moreover, the nuclei count amounted to 94.1% in test [2] and 97.5% in test [3]. For the same compound, in test [4], the fluorescence slope is -0.443 (inactive). Further, the NADPH fluorescence slope in test [5] was 2.6e-05 (inactive). Moreover, in test [6], the slope was 0.00543 (inactive).

`O=C(NCC1CCCO1)C1c2ccccc2C(=O)N1C1CCCCCC1` (stereo not given): the cell count in test [1] turned out to be 445. Further, the inhibition is -9.2% (inactive) in test [1], -38.3% (inactive) in test [3], 11.3% (inactive) in test [7] and 15.1% (inactive) in test [8]. In addition, the inhibition of aggregation in test [2] is -4.3% (inactive). Also, the nuclei count in test [2] stood at 101%; in test [3], 109%. Also, the fluorescence slope in test [4] is -0.621 (inactive). Also, the NADPH fluorescence slope in test [5] was 2.7e-06 (inactive). For the same compound, the slope in test [6] is 0.00613 (inactive).

For the origin of these results see PubChem BioAssay.
